Here are results for 26 compounds from PubChem BioAssay (NCATS).

Inconclusive results are not listed. Values without a mark were called inactive. Activity calls are given as the source filed them. Calls come from the whole dose curve; as a rule, active = well fitted curve in the direction sought with a large enough effect; inconclusive = small, poorly fitted or top-dose-only effect, or another doubt; inactive = no such curve, though single readings can be large; an effect the other way counts as inactive or inconclusive.

As a reminder, the viability is a read-out of living cells in per cent, often relative to untreated cells.

The nature of assay [1]: Quantitative High-Throughput drug screen in 47 multiple myeloma cell lines against the NCATS MIPE library collection: KMS34_JCRB cell viability assay (AID 1918985). Note: nearly all actives have a fitted effect of over 40% in size. Note: potency is the fitted concentration of half-maximal effect. Put shortly:
(§1)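 500 cells/well per myeloma line exposed to pinned MIPE 4.0 compounds for 48 h at 37 °C, 5% CO2. Viability read as ATP by CellTiter-Glo luminescence, normalised to DMSO-only (100%) and media-only (0%) wells.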

The nature of assay [2]: Quantitative High-Throughput drug screen in 47 multiple myeloma cell lines against the NCATS MIPE library collection: SKMM1_PLB cell viability assay (AID 1919863). For viability: series mostly up to about 46 µM. Note: nearly all actives have a fitted effect of over 35% in size. Note: potency is the fitted concentration of half-maximal effect. The conditions noted are these: SKMM1 myeloma viability, CellTiter-Glo ATP, 48 h; viability: hits give low values. Put shortly:
as §1
On the technique in general: In ATP-based viability assays light output follows the ATP content of the culture.

A short description of assay [3]: Quantitative High-Throughput drug screen in 47 multiple myeloma cell lines against the NCATS MIPE library collection: RPMI8226_ATCC cell viability assay (AID 1919871). Note: nearly all actives have a fitted effect of over 30% in size. Note: potency is the fitted concentration of half-maximal effect. A digest of the protocol:
as §1

Assay [4] can be described thus: Quantitative High-Throughput drug screen in 47 multiple myeloma cell lines against the NCATS MIPE library collection: OPM2_DSMZ cell viability assay (AID 1919872). Note: nearly all actives have a fitted effect of over 30% in size. Note: potency is the fitted concentration of half-maximal effect. A digest of the protocol: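 qHTS of the MIPE 4.0 collection: 500 myeloma cells/well, 48 h drug exposure at 37C in 5% CO2, then CellTiter-Glo for 5 min at room temperature before luminescence reading.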

Assay [5] is described as follows: Quantitative High-Throughput drug screen in 47 multiple myeloma cell lines against the NCATS MIPE library collection: KMS28BM_JCRB cell viability assay (AID 1919874). Note: nearly all actives have a fitted effect of over 35% in size. A digest of the protocol:
as §1

Assay [6] is described as follows: Quantitative High-Throughput drug screen in 47 multiple myeloma cell lines against the NCATS MIPE library collection: VP6_DJ cell viability assay (AID 1919867). Note: nearly all actives have a fitted effect of over 40% in size. Note: potency is the fitted concentration of half-maximal effect. Put shortly:
as §1

Assay [7] is described as follows: Quantitative High-Throughput drug screen in 47 multiple myeloma cell lines against the NCATS MIPE library collection: KMS28PE_JCRB cell viability assay (AID 1918983). Note: nearly all actives have a fitted effect of over 35% in size. Note: potency is the fitted concentration of half-maximal effect. Put shortly: as §1
Assay [8] is described as follows: Quantitative High-Throughput drug screen in 47 multiple myeloma cell lines against the NCATS MIPE library collection: OCIMY5_PLB cell viability assay (AID 1918988). Note: nearly all actives have a fitted effect of over 65% in size. Note: potency is the fitted concentration of half-maximal effect. A digest of the protocol:
as §1

Assay [9] can be described thus: Quantitative High-Throughput drug screen in 47 multiple myeloma cell lines against the NCATS MIPE library collection: U266_ATCC cell viability assay (AID 1919864). Note: nearly all actives have a fitted effect of over 35% in size. Note: potency is the fitted concentration of half-maximal effect. A digest of the protocol:
as §1

Assay [10] can be described thus: Quantitative High-Throughput drug screen in 47 multiple myeloma cell lines against the NCATS MIPE library collection: XG6_PLB cell viability assay (AID 1919865). Note: nearly all actives have a fitted effect of over 40% in size. Note: potency is the fitted concentration of half-maximal effect. Put shortly: as §1
Assay [11] in a line: Quantitative High-Throughput drug screen in 47 multiple myeloma cell lines against the NCATS MIPE library collection: XG1_PLB cell viability assay (AID 1919866). Note: nearly all actives have a fitted effect of over 35% in size. Note: potency is the fitted concentration of half-maximal effect. A digest of the protocol:
as §1

Assay [12] is described as follows: Quantitative High-Throughput drug screen in 47 multiple myeloma cell lines against the NCATS MIPE library collection: PCM6_Riken cell viability assay (AID 1919870). Note: nearly all actives have a fitted effect of over 30% in size. Note: potency is the fitted concentration of half-maximal effect. A digest of the protocol:
as §1

The nature of assay [13]: Quantitative High-Throughput drug screen in 47 multiple myeloma cell lines against the NCATS MIPE library collection: KMS11_JCRBsus cell viability assay (AID 1919873). Note: nearly all actives have a fitted effect of over 50% in size. Note: potency is the fitted concentration of half-maximal effect. Put shortly:
as §1

Assay [14] in a line: Quantitative High-Throughput drug screen in 47 multiple myeloma cell lines against the NCATS MIPE library collection: OPM1_PLB cell viability assay (AID 1918989). Note: nearly all actives have a fitted effect of over 40% in size. Note: potency is the fitted concentration of half-maximal effect. A digest of the protocol: as §1
The nature of assay [15]: Quantitative High-Throughput drug screen in 47 multiple myeloma cell lines against the NCATS MIPE library collection: PE2_PLB cell viability assay (AID 1919869). Note: nearly all actives have a fitted effect of over 35% in size. Note: potency is the fitted concentration of half-maximal effect. Put shortly: as §1
A short description of assay [16]: Quantitative High-Throughput drug screen in 47 multiple myeloma cell lines against the NCATS MIPE library collection: OCIMY7_PLB cell viability assay (AID 1918987). Note: nearly all actives have a fitted effect of over 65% in size. Note: potency is the fitted concentration of half-maximal effect. Put shortly: as §1
A short description of assay [17]: Quantitative High-Throughput drug screen in 47 multiple myeloma cell lines against the NCATS MIPE library collection: UTMC2_PLB cell viability assay (AID 1919868). Note: nearly all actives have a fitted effect of over 55% in size. A digest of the protocol:
as §1

Assay [18] is described as follows: Quantitative High-Throughput drug screen in 47 multiple myeloma cell lines against the NCATS MIPE library collection: L363_DSMZ cell viability assay (AID 1918984). Note: nearly all actives have a fitted effect of over 40% in size. Note: potency is the fitted concentration of half-maximal effect. Put shortly: as §1
In assay [19] the target is Cytochrome P450 2D6 (Homo sapiens) (UniProt P10635). Description: qHTS for inhibitors of CYP2D6 against the NCATS DSHEA and TCM libraries (AID 1919972). Note: % is set by controls: 0 for no effect and ±100 for the full control effect. A digest of the protocol:
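Luminescent P450-Glo read-out of CYP2D6 turnover of a luciferin substrate after NADPH-driven reaction of 30-45 min at room temperature. Compounds were first preincubated 15 min with enzyme at titrated concentrations; quinidine was the intraplate control.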

Chain of Cytochrome P450 2D6 (Homo sapiens) (P10635 whole entry, looked up): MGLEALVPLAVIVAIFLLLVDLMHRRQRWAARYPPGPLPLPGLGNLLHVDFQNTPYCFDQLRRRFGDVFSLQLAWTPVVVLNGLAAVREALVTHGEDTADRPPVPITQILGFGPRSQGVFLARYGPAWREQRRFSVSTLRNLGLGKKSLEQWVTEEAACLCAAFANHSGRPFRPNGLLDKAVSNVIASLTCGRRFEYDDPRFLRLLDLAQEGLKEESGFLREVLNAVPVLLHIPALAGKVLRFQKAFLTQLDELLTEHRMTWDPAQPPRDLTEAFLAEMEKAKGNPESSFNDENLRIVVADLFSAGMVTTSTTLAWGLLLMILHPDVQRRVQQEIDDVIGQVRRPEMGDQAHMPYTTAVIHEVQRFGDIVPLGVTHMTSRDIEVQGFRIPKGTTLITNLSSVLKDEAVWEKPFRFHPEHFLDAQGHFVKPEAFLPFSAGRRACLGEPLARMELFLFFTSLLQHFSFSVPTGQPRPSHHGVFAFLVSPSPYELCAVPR

Take `CCOC(=O)c1ccc(C#Cc2ccc3c(c2)C(C)(C)CCS3)nc1`: the Potency result in [1], in assay [3], in assay [4] and in assay [5] was “inactive” each time. The viability in [2] is 115%.

With `CCC(C)(C)c1ccc(CC(C)CN2C[C@@H](C)O[C@@H](C)C2)cc1` (some centres not stated), the Potency in [6] was 16.6 µM (active). The Potency result in assay [4] was “inactive”.

`COc1c(N2CCNC(C)C2)c(F)cc2c(=O)c(C(=O)O)cn(C3CC3)c12` (configuration not stated): the Potency result in assay [7], in assay [8], in [9], in assay [10], in assay [11] and in [12] was “inactive” each time. For the same compound, the Potency entry in assay [3], in [4] and in assay [13] was “inactive” each time. Moreover, the viability in assay [2] was 135%.

With `CC1(C)[C@H](C(=O)O)N2C(=O)C[C@H]2S1(=O)=O`, the Potency entry in assay [14], in assay [10], in assay [6], in assay [15], in assay [3] and in assay [13] was “inactive” throughout. In addition, the Potency result in assay [5] is “inactive”. In addition, in [2], the viability was 120%.

Regarding `CC(C)C1CCC(C(=O)N[C@H](Cc2ccccc2)C(=O)O)CC1` (some centres not stated), the Potency entry in assay [1], in assay [14], in [10], in assay [11], in [12] and in assay [5] was “inactive” throughout. Also, the Potency in assay [3] was 23.5 µM (active); in [4], 0.0093 µM (active); in [13], 16.6 µM (active).

Consider `O=c1cc(O)c(Cl)c[nH]1`, for which the Potency result in [1], in assay [14], in assay [15] and in assay [3] was “inactive” in each case. For the same compound, the Potency is 5.9 µM (active) in assay [9]; 1.87 µM (active) in [10]; 3.72 µM (active) in [11]; 0.132 µM (active) in assay [6]; 2.96 µM (active) in assay [12].

As to `CC(C)OC(=O)OCOP(=O)(CO[C@H](C)Cn1cnc2c(N)ncnc21)OCOC(=O)OC(C)C`, the Potency was 3.72 µM (active) in assay [8], 16.6 µM (active) in assay [9] and 16.6 µM (active) in assay [12]. Also, the Potency entry in assay [14], in assay [4] and in assay [13] was “inactive” throughout.

On to `COC(=O)Nc1nc2ccc(S(=O)c3ccccc3)cc2[nH]1` (configuration not stated), for which the Potency is 23.5 µM (active) in assay [1]; 7.43 µM (active) in [16]; 16.6 µM (active) in assay [8]; 9.35 µM (active) in [10]; 8.33 µM (active) in [11]; 13.2 µM (active) in [6]. Moreover, the Potency in [13] was 8.33 µM (active).

With `NC(=O)N1c2ccccc2CC(=O)c2ccccc21`, the Potency entry in [1], in [14], in [10], in [6], in [15] and in assay [12] was “inactive” throughout. For the same compound, the Potency entry in assay [3] was “inactive”. Further, the viability in assay [2] was 118%.

In the case of `Clc1ccccc1CN1CCc2sccc2C1`, the Potency result in [3] is “inactive”.

For the compound `CNS(=O)(=O)Cc1ccc2[nH]cc(CCN(C)C)c2c1`, the Potency entry in assay [1], in [16], in [8], in assay [14], in assay [10] and in [11] was “inactive” in each case. The Potency entry in [12], in assay [3], in assay [4], in [13] and in [5] was “inactive” each time. Besides, the viability in assay [2] is 112%.

For the compound `CC1=C(C(=O)O)N2C(=O)[C@@H](NC(=O)C(N)c3ccccc3)[C@H]2SC1` (some centres not stated), the Potency entry in [7], in assay [14], in [10], in assay [6], in assay [17] and in assay [15] was “inactive” in each case. Besides, the Potency entry in assay [12], in assay [4], in assay [13] and in assay [5] was “inactive” each time.

As to `CC(C)NCC(O)c1ccc(NS(C)(=O)=O)cc1` (configuration not stated), the Potency entry in assay [7], in assay [14], in assay [10], in [12], in assay [4] and in assay [13] was “inactive” throughout. For the same compound, the Potency result in assay [5] was “inactive”. For the same compound, the viability in assay [2] was 159%.

Consider `C[C@@H](CN1CC(=O)NC(=O)C1)N1CC(=O)NC(=O)C1`, for which the results for the Potency in assay [18] and in assay [16] were 2.96 µM (active) and 2.35 µM (active), respectively. Further, the Potency result in assay [1], in assay [8], in assay [9], in assay [3] and in [13] was “inactive” throughout. In [2], the viability was 130%.

With `O=c1oc2c(O)c(O)cc3c(=O)oc4c(O)c(O)cc1c4c23`, the Potency result in assay [7], in assay [14], in assay [9], in [15], in [12] and in assay [13] was “inactive” each time.

Consider `CN1CCN(c2c(F)cc3c(=O)c(C(=O)O)cn(CCF)c3c2F)CC1`, for which the Potency entry in assay [7], in assay [14], in assay [11], in [12], in assay [4] and in assay [5] was “inactive” in each case.

`CC1=CC(=O)c2ccccc2C1=O`: the Potency was 33.2 µM (active) in assay [16]; 16.6 µM (active) in assay [8]; 23.5 µM (active) in assay [14]; 16.6 µM (active) in [2]; 18.7 µM (active) in assay [9]; 14.8 µM (active) in assay [10]. Also, the Potency is 23.5 µM (active) in assay [11]; 16.6 µM (active) in assay [6]; 4.18 µM (active) in assay [15]; 18.7 µM (active) in assay [12]; 20.9 µM (active) in assay [4]; 18.7 µM (active) in assay [13].

Consider `CC(C(=O)O)c1ccc2c(c1)CC(=O)c1ccccc1S2` (configuration not stated), for which the Potency result in [7], in [14], in assay [15], in assay [3] and in assay [4] was “inactive” in each case.

Consider `Cn1nnc2c(C(N)=O)ncn2c1=O`, for which the Potency entry in assay [14], in assay [10], in assay [11], in assay [12], in [3] and in assay [4] was “inactive” in each case. Besides, the Potency result in [13] is “inactive”.

As for `O=C(O)CSCC(=O)NC1CCSC1=O` (configuration not stated), the Potency entry in assay [7], in [14], in [10], in assay [11], in assay [15] and in [12] was “inactive” in each case. In addition, the Potency entry in assay [3], in assay [13] and in assay [5] was “inactive” each time.

With `N[C@@H](Cc1ccc(O)c(O)c1)C(=O)O`, the Potency entry in assay [16], in assay [9], in assay [10] and in [3] was “inactive” in each case.

Regarding `CN(C)CCc1c[nH]c2ccc(CS(=O)(=O)N3CCCC3)cc12`, the Potency entry in assay [1], in assay [8], in assay [14], in [9], in assay [3] and in [5] was “inactive” in each case. The viability in assay [2] is 119%. The Potency in [11] is 20.9 µM (active).

On to `NNC(=O)c1ccncc1`, for which the Potency entry in assay [7], in assay [14], in [10], in assay [6], in assay [15] and in [12] was “inactive” throughout. Further, the Potency result in [3], in assay [13] and in assay [19] was “inactive” in each case.

As for `CC(C)Cn1cnc2c(N)nc3ccccc3c21`, the figures for the Potency in [7], in assay [8] and in [9] were 23.5 µM (active), 16.6 µM (active) and 20.9 µM (active), respectively. The Potency result in assay [6], in assay [15] and in [4] was “inactive” in each case.

As to `CN(C)CCc1c[nH]c2ccc(C[C@H]3COC(=O)N3)cc12`, the Potency entry in assay [18], in assay [1], in [16], in [8], in assay [11] and in [6] was “inactive” throughout. For the same compound, the Potency result in [12], in assay [3] and in assay [13] was “inactive” each time. In addition, in assay [2], the viability is 104%. Besides, the Potency in assay [10] is 3.32 µM (active).

For the compound `O=C(O)c1ccc(-n2nc(-c3ccccc3O)nc2-c2ccccc2O)cc1`, the Potency result in assay [7] and in assay [4] was “inactive” throughout. Further, the Potency in assay [14] was 23.5 µM (active); in [10] it was 20.9 µM (active); in assay [6], 16.6 µM (active); in assay [12], 23.5 µM (active).
